Reference: PubChem BioAssay (Tox21)
Inconclusive results are not listed. Entries that show only a call come without a potency. Values without a mark were called inactive. Active and inactive are the calls of the source. Calls follow the shape of the full dose curve.

Assay: qHTS assay for small molecule agonists of the antioxidant response element (ARE) signaling pathway - cell viability counter screen (AID 743203); also: nearly all actives have a fitted effect of over 55% in size
Conditions: ARE-bla HepG2 viability, CellTiter-Glo luminescence, 16 h; series mostly up to 73.3 µM
From the text: National Center for Advancing Translational Sciences [NCATS]
NIH Chemical Genomics Center [NCGC]
U.S. Environmental Protection Agency [EPA]
National Institutes of Environmental Health Sciences [NIEHS]
National Toxicology Program [NTP]
U.S. Food and Drug Administration [FDA]
Oxidative stress has been implicated in the pathogenesis of a variety of diseases ranging from cancer to neurodegeneration. The antioxidant response element (ARE) signaling pathway plays an important role in the amelioration of oxidative stress. The CellSensor ARE-bla HepG2 cell line (Invitrogen) can be used for analyzing the Nrf2/antioxidant response signaling pathway. Nrf2 (NF-E2-related factor 2) and Nrf1 are transcription factors that bind to AREs and activate these genes. The CellSensor ARE-bla Hep G2 cell line contains a beta-lactamase reporter gene under control of the Antioxidant Response Element (ARE) stably integrated into HepG2 cells. The activation of the report gene under culture conditions can be detected by fluorescence intensity. This cell line has been used to screen the Tox21 10K compound library to identify agonists that induce oxidative stress. The cytotoxicity of the Tox21 compound library against the ARE-bla cell line was tested in parallel by measuring the cell viability using CellTiter-Glo assay (Promega, Madison, WI) in the same wells.
Tox21 Assay Protocol Summary:
ARE-bla HepG2 cells were dispensed at 2,000 cells/5 ul/well in 1536-well white wall/solid bottom plates using a Multidrop Combi (ThermoFisher Scientific, Waltham, MA) dispenser. After the assay plates were incubated at 37C/5% CO2 for 5 hrs, 23 nL of compounds dissolved in DMSO, positive controls or DMSO only was transferred to the assay plate by a pintool work station (Kalypsys, San Diego, CA). The plates were incubated at 37C/5% CO2 for 16 hrs, followed by addition of 4 ul/well of CellTiter-Glo reagent into the assay plates using a Flying Reagent Dispenser (Aurora Discovery, San Diego, CA). After 30 min incubation at room temperature, the luminescence intensity in the assay plates was measured using a ViewLux (PerkinElmer, Shelton, CT) plate reader.

| SMILES | Potency | viability change, negative = cytotoxic |
| --- | --- | --- |
| CCNc1nc(N)nc(Cl)n1 | inactive | – |
| COC(CC(C)CCCC(C)(C)O)OC (stereo not given) | inactive | – |
| Nc1nc(-c2ccc([N+](=O)[O-])cc2)cs1 | inactive | – |
| CC(=O)Oc1cccc(O)c1 | inactive | – |
| O=C(C(=O)c1ccco1)c1ccco1 | inactive | – |
| COc1cc(NS(=O)(=O)c2ccc(N)cc2)nc(C)n1 | inactive | – |
| CCCOC(=O)c1c(Cl)c(Cl)c(Cl)c(Cl)c1C(=O)OCCC | inactive | – |
| CC(=O)OCC(C)C | inactive | – |
| Cc1ccc(N(CC2=NCCN2)c2cccc(O)c2)cc1 | inactive | – |
| COc1ccc(N)c([N+](=O)[O-])c1 | inactive | – |
| CCCCC(CC)COS(=O)(=O)O (stereo not given) | inactive | – |
| CC(=O)OCCC(C)CC(C)(C)C (stereo not given) | inactive | – |
| c1ccc2sc(SSc3nc4ccccc4s3)nc2c1 | inactive | – |
| Cc1cccc(C)c1NC(=O)c1cc(S(N)(=O)=O)c(Cl)cc1O | inactive | – |
| CS(=O)(=O)c1ccc([C@@H](C[C@H]2CCC(=O)C2)C(=O)Nc2cnccn2)cc1Cl | inactive | – |
| Cc1cc(CCCOc2c(C)cc(-c3noc(C(F)(F)F)n3)cc2C)on1 | inactive | – |
| Nc1ccc(S(=O)(=O)NCc2ccccc2)cc1 | inactive | – |
| CCCCCCCCCCCCCCN(C)C | inactive | – |
| CC(C)C1CCC(C(=O)N[C@H](Cc2ccccc2)C(=O)O)CC1 (stereo not given in full) | inactive | – |
| CCCCCCCC(=O)OCCCCCC | inactive | – |

| SMILES | Potency | viability change, negative = cytotoxic |
| --- | --- | --- |
| Cc1cn([C@H]2C[C@H](F)[C@@H](CO)O2)c(=O)[nH]c1=O | inactive | – |
| C1CCCCC1 | inactive | – |
| Nc1ccc(F)cc1 | inactive | – |
| CC(=O)c1ccc[nH]1 | inactive | – |
| CC(=O)NCCO | inactive | – |
| CC1=CC[C@@]23C[C@@H]1C(C)(C)[C@@H]2CC[C@H]3C | inactive | – |
| Cc1cccc2sc(N)nc12 | inactive | – |
| COc1cc(NC(C)CCCN)c2ncccc2c1 (stereo not given) | inactive | – |
| CC1=CC[C@@H]2C[C@H]1C2(C)C | – | -20.1% [at 18.1 µM] |
| COC(C)(C)OC | inactive | – |
| CC(CCc1ccc(O)cc1)NCCc1ccc(O)c(O)c1 (stereo not given) | inactive | – |
| Cc1ccccc1S(N)(=O)=O | inactive | – |
| COc1ccc(C(=O)NCc2ccc(OCCN(C)C)cc2)cc1OC | inactive | – |
| COC(OC)OC | inactive | – |
| FC(F)(F)C(F)(F)C(F)(F)C(F)(F)CCI | inactive | – |
| O=NN(CCCl)C(=O)NCCCl | inactive | – |
| CCCc1nc2c(C)cc(-c3nc4ccccc4n3C)cc2n1Cc1ccc(-c2ccccc2C(=O)O)cc1 | inactive | – |
| CC(C)C(=O)OCCOc1ccccc1 | inactive | – |
| C[C@@H]1[C@H](O)[C@@H](C)/C=C/C=C\C=C\C=C\C=C\C=C\C=C\[C@H](O[C@@H]2O[C@H](C)[C@@H](O)[C@H](N)[C@@H]2O)C[C@@H]2O[C@](O)(C[C@@H](O)C[C@@H](O)[C@H](O)CC[C@@H](O)C[C@@H](O)CC(=O)O[C@H]1C)C[C@H](O)[C@H]2C(=O)O (stereo in doubt) | inactive | – |
| COc1cc(C(C)=O)ccc1OCCCN1CCC(c2noc3cc(F)ccc23)CC1 | inactive | – |
